Results filed as inconclusive are left out. Calls of active or inactive are those of the source. Rule for the calls, unless noted: active = hit-call score of the fitted dose curve at least 0.9, where 1 is the maximum; inconclusive = response in the unintended direction; inactive = score below 0.9.
Key:
[1] = biological target: Nuclear receptor subfamily 1 group I member 2 (Homo sapiens) (UniProt O75469); test: ATG_PXR_TRANS: Attagene TRANS-FACTORIAL HepG2 Assay for human Pregnane X Receptor (PXR) (AID 2283008)
Procedure, shortened: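 HepG2 transfected (FuGene 6) with GAL4-UAS reporter units + PXR-Gal4 chimera; dosed 24 h. Total RNA → oligo(dT) RT → PCR → 6-FAM primer extension → HpaI cut → CE. Gain-of-signal vs DMSO.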

[2] = biological target: human RAR-related Orphan Receptor beta (RORb), RORB (gene 6096) (UniProt Q92753); test: ATG_RORb_TRANS: Attagene TRANS-FACTORIAL HepG2 Assay for human RAR-related Orphan Receptor beta (RORb) (AID 2283010)
Procedure, shortened: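 Multiplexed transcription-factor reporter assay: HepG2 cells transiently carrying NR-Gal4/GAL4-UAS constructs, 24 h treatment, mRNA quantified by RT-PCR plus capillary electrophoresis fluorescence; activity scored as induction over DMSO.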

[3] = biological target: human Thyroid Receptor alpha (THRa1), THRA (gene 7067) (UniProt P10827); test: ATG_THRa1_TRANS: Attagene TRANS-FACTORIAL HepG2 Assay for human Thyroid Receptor alpha (THRa1) (AID 2283014)
Procedure, shortened: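 HepG2 cells transiently transfected with multiplexed GAL4-UAS reporter units for exogenous chimeric THRa1-Gal4; reporter mRNA measured 24 h after dosing by RT-PCR, 6-FAM labelling, HpaI digestion and capillary electrophoresis. Gain-of-signal fitted versus DMSO baseline.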

[4] = biological target: Peroxisome proliferator-activated receptor gamma (Homo sapiens) (UniProt P37231); test: ATG_PPARg_TRANS: Attagene TRANS-FACTORIAL HepG2 Assay for human Peroxisome Proliferator-activated Receptor-gamma (PPARg) (AID 2283007)
Procedure, shortened: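 Gain-of-signal endpoint relative to DMSO, derived from reporter mRNA levels quantified by RT-PCR and capillary electrophoresis. Cells were HepG2 transiently expressing a chimeric NR-Gal4 construct with GAL4-UAS reporters, exposed to chemicals for 24 h.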

[5] = biological target: human RAR-related Orphan Receptor gamma (RORg), RORC (gene 6097) (UniProt P51449); test: ATG_RORg_TRANS: Attagene TRANS-FACTORIAL HepG2 Assay for human RAR-related Orphan Receptor gamma (RORg) (AID 2283011)
Procedure, shortened: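 Readout: reporter transcript induction (RT-PCR, fluorescent primer extension, capillary electrophoresis) after 24 h compound exposure of transiently transfected HepG2 cells carrying a RORg-Gal4 chimera and GAL4-UAS reporters; DMSO served as baseline, with increasing signal fitted.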

[6] = read-out: Intercellular Adhesion Molecule 1 (ICAM1), ICAM1 (gene 3383); test: BSK_3C_ICAM1: BioMAP Diversity Plus: 3C Assay for Intercellular Adhesion Molecule 1 (ICAM1) Biomarker Activity (AID 2283003; active = hit-call score of the fitted dose curve at least 0.9, where 1 is the maximum; inactive = score below 0.9); details: primary human endothelial cells (HUVEC); actives raise or lower the signal
Procedure, shortened: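 Using DMSO as baseline, bidirectional curve fitting was applied to ICAM-1 ELISA signals from HUVEC in the 3C system, measured 24 h after compound addition.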

[7] = BSK_3C_Proliferation: Cell Proliferation Assessment in the BioMAP Diversity Plus: 3C Assay (AID 2283006; active = hit-call score of the fitted dose curve at least 0.9, where 1 is the maximum; inactive = score below 0.9;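 for AC50: potency may reflect either rise or fall in cell number versus DMSO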); details: primary human endothelial cells (HUVEC)
Procedure, shortened: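 Measured here: sulforhodamine B (0.1%) staining of TCA-fixed sub-confluent umbilical vein endothelial cultures 48 h post-dosing, absorbance 560 nm. DMSO served as negative control and baseline; both signal gain and loss were modelled.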

[8] = biological target: human Retinoid X Receptor beta (RXRb), RXRB (gene 6257) (UniProt P28702); test: ATG_RXRb_TRANS: Attagene TRANS-FACTORIAL HepG2 Assay for human Retinoid X Receptor beta (RXRb) (AID 2283013)
Procedure, shortened: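 After a 24 h incubation with test chemical, transfected HepG2 cells carrying NR-Gal4 fusions and GAL4-UAS reporter transcription units yield RNA whose reporter cDNA is FAM-labelled, HpaI-cut and sized by capillary electrophoresis; increases over DMSO are scored.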

[9] = read-out: E-selectin (Homo sapiens) (UniProt P16581); test: BSK_3C_Eselectin: BioMAP Diversity Plus: 3C Assay for Eselectin Biomarker Activity (AID 2283015; active = hit-call score of the fitted dose curve at least 0.9, where 1 is the maximum; inactive = score below 0.9); details: primary human endothelial cells (HUVEC); actives raise or lower the signal
Procedure, shortened: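 Primary human umbilical vein endothelial cells (3C system) were dosed with chemical and cell-surface E-selectin measured by ELISA 24 h later. Bidirectional curve fitting used DMSO as negative control and baseline.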

[10] = read-out: Interleukin-1 alpha (IL1a), IL1A (gene 3552); test: BSK_BE3C_IL1a: BioMAP Diversity Plus: BE3C Assay for Interleukin-1 alpha (IL1a) Biomarker Activity (AID 2283016; active = hit-call score of the fitted dose curve at least 0.9, where 1 is the maximum; inactive = score below 0.9); details: primary human bronchial epithelial cells; actives raise or lower the signal
Procedure, shortened: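 Measured in human lung primary bronchial epithelial cells: IL-1a by ELISA at 24 h after dosing, with bidirectional fitting against DMSO.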

[11] = read-out: Monocyte Chemoattractant Protein-1 (MCP1), CCL2 (gene 6347); test: BSK_3C_MCP1: BioMAP Diversity Plus: 3C Assay for Monocyte Chemoattractant Protein-1 (MCP1) Biomarker Activity (AID 2283017; active = hit-call score of the fitted dose curve at least 0.9, where 1 is the maximum; inactive = score below 0.9); details: primary human endothelial cells (HUVEC); actives raise or lower the signal
Procedure, shortened: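 Primary human umbilical vein endothelial cells (3C system) were exposed to test chemical for 24 h, after which MCP-1 was quantified by ELISA. Activity was fitted bidirectionally against DMSO as negative control and baseline.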

[12] = read-out: Monocyte Chemoattractant Protein-1 (MCP1), CCL2 (gene 6347); test: BSK_4H_MCP1: BioMAP Diversity Plus: 4H Assay for Monocyte Chemoattractant Protein-1 (MCP1) Biomarker Activity (AID 2283018; active = hit-call score of the fitted dose curve at least 0.9, where 1 is the maximum; inactive = score below 0.9); details: primary human endothelial cells (HUVEC); actives raise or lower the signal
Procedure, shortened: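 Primary human umbilical vein endothelium is exposed to chemical for 24 h before MCP-1 is assayed by ELISA. Concentration-response fitted bidirectionally relative to DMSO.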

[13] = read-out: Interleukin-8 (IL8), CXCL8 (gene 3576); test: BSK_3C_IL8: BioMAP Diversity Plus: 3C Assay for Interleukin-8 (IL8) Biomarker Activity (AID 2283020; active = hit-call score of the fitted dose curve at least 0.9, where 1 is the maximum; inactive = score below 0.9); details: primary human endothelial cells (HUVEC); actives raise or lower the signal
Procedure, shortened: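 Using DMSO-treated wells as the baseline, bidirectional curve fitting was applied to ELISA-measured IL-8 from human umbilical vein endothelial cultures sampled 24 h after compound addition.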

[14] = biological target: Retinoic acid receptor RXR-alpha (Homo sapiens) (UniProt P19793); test: ATG_RXRa_TRANS: Attagene TRANS-FACTORIAL HepG2 Assay for human Retinoid X Receptor alpha (RXRa) (AID 2283012)
Procedure, shortened: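 Chimeric NR-GAL4 trans-activation in HepG2, 24 h treatment; reporter transcripts quantified by fluorescence on capillary electrophoresis, analysed for upward change from DMSO.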

[15] = biological target: human Retinoic Acid Receptor beta (RARb), RARB (gene 5915) (UniProt P10826); test: ATG_RARb_TRANS: Attagene TRANS-FACTORIAL HepG2 Assay for human Retinoic Acid Receptor beta (AID 2283004)
Procedure, shortened: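 HepG2 cells transiently transfected with multiplexed GAL4-UAS reporter units expressing chimeric NR–Gal4 fusions; 24 h compound exposure. Reporter mRNA quantified by RT-PCR, 6-FAM labelling, HpaI digestion and capillary electrophoresis; gain-of-signal fitted against DMSO baseline.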

[16] = biological target: Retinoic acid receptor alpha (Homo sapiens) (UniProt P10276); test: ATG_RARa_TRANS: Attagene TRANS-FACTORIAL HepG2 Assay for human Retinoic Acid Receptor alpha (RARa) (AID 2283005)
Procedure, shortened: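 HepG2 transiently transfected with multiplex GAL4-UAS reporter units including a human RARa–GAL4 chimera; 24 h compound exposure. Reporter mRNA quantified by RT-PCR, 6-FAM labeling and capillary electrophoresis; gain of signal versus DMSO.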

[17] = biological target: human Retinoic Acid Receptor gamma (RARg), RARG (gene 5916) (UniProt P13631); test: ATG_RARg_TRANS: Attagene TRANS-FACTORIAL HepG2 Assay for human Retinoic Acid Receptor gamma (RARg) (AID 2283009)
Procedure, shortened: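 Gain-of-signal relative to DMSO is reported from fluorescent capillary electrophoresis of RT-PCR reporter products. These came from HepG2 cells expressing transfected RARg-GAL4 chimeras with UAS reporters, harvested 24 h after dosing.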

[18] = read-out: Human Leukocyte Antigen - DR isotype (HLADR), HLA-DRA (gene 3122); test: BSK_3C_HLADR: BioMAP Diversity Plus: 3C Assay for Human Leukocyte Antigen - DR isotype (HLADR) Biomarker Activity (AID 2283019; active = hit-call score of the fitted dose curve at least 0.9, where 1 is the maximum; inactive = score below 0.9;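 note: ELISA of cell-surface HLA-DR on HUVEC 24 h after dosing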); details: primary human endothelial cells (HUVEC); actives raise or lower the signal
Procedure, shortened: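 Primary human umbilical vein endothelial cells (3C system) were dosed with compound and cell-surface HLA-DR was quantified by ELISA at 24 h. Activity was fitted bidirectionally against DMSO as negative control and baseline.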

Measured: AC50

Retinoic acid receptor RXR-alpha (Homo sapiens), sequence (P19793 whole entry, looked up, the tested form may be a part): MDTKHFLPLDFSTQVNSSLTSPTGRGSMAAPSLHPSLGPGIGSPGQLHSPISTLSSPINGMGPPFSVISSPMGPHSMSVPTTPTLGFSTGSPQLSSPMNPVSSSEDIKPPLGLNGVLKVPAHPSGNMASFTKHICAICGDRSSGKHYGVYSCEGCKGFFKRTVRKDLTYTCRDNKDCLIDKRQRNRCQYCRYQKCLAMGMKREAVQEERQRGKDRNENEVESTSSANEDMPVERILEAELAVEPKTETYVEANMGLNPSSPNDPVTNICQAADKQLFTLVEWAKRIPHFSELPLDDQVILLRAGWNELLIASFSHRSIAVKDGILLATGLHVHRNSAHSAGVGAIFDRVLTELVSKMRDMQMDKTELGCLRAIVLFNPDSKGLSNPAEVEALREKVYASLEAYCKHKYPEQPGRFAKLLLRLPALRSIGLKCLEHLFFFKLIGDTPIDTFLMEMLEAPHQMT
Peroxisome proliferator-activated receptor gamma (Homo sapiens), sequence (P37231 whole entry, looked up, the tested form may be a part): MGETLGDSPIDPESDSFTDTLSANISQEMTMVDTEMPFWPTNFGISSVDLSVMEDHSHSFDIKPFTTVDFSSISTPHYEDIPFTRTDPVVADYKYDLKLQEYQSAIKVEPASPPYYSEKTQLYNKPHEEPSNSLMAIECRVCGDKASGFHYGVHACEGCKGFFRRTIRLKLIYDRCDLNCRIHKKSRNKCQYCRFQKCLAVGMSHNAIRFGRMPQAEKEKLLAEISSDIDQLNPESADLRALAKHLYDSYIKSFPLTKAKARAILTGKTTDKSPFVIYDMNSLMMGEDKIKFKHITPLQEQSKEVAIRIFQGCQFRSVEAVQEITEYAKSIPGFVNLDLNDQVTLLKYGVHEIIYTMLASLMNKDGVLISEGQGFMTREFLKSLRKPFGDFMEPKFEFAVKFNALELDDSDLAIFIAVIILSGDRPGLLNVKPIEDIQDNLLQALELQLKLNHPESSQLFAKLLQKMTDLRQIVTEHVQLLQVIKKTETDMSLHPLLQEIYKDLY
human Thyroid Receptor alpha (THRa1), THRA (gene 7067), sequence (P10827 whole entry, looked up, the tested form may be a part): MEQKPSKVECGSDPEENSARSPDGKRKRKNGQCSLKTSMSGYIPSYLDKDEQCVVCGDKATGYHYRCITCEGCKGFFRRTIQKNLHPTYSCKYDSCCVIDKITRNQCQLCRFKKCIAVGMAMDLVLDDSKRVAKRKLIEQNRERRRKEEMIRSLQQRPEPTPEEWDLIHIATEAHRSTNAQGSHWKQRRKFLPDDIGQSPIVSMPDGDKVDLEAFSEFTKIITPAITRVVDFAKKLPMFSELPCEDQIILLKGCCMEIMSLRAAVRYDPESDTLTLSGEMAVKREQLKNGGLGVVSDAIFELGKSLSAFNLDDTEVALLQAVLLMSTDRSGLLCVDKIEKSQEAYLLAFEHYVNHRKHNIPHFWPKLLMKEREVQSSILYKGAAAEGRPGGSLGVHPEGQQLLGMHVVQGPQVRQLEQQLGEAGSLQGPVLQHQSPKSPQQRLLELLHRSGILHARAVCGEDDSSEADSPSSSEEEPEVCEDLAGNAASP
human Retinoid X Receptor beta (RXRb), RXRB (gene 6257), sequence (P28702 whole entry, looked up, the tested form may be a part): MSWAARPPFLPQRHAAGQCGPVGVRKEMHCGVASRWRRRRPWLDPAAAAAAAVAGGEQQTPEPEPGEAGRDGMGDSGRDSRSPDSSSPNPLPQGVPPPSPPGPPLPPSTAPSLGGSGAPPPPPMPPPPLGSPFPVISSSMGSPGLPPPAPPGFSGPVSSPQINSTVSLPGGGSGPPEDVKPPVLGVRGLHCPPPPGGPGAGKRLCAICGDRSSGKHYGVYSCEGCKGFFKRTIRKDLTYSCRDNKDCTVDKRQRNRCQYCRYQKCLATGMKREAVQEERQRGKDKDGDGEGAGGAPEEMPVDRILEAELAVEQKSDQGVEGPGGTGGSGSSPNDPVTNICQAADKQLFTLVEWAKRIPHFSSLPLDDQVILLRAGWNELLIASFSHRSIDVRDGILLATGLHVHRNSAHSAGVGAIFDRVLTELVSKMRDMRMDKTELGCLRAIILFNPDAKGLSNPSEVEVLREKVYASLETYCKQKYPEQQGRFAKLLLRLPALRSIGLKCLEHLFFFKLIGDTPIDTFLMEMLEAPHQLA
human RAR-related Orphan Receptor gamma (RORg), RORC (gene 6097), sequence (P51449 whole entry, looked up, the tested form may be a part): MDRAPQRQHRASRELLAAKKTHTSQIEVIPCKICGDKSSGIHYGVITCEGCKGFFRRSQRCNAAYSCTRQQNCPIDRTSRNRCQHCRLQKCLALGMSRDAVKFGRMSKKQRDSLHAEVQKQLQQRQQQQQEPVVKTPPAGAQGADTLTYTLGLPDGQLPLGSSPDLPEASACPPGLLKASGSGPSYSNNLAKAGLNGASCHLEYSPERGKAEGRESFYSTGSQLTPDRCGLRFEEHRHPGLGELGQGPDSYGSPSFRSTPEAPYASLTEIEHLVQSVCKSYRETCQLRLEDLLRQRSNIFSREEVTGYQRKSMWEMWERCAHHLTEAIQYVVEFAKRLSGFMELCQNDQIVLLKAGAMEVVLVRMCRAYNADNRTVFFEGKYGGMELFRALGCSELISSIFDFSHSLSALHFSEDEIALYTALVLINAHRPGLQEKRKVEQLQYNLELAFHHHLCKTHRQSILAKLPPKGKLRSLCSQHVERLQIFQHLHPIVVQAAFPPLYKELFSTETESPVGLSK
Nuclear receptor subfamily 1 group I member 2 (Homo sapiens), sequence (O75469 whole entry, looked up, the tested form may be a part): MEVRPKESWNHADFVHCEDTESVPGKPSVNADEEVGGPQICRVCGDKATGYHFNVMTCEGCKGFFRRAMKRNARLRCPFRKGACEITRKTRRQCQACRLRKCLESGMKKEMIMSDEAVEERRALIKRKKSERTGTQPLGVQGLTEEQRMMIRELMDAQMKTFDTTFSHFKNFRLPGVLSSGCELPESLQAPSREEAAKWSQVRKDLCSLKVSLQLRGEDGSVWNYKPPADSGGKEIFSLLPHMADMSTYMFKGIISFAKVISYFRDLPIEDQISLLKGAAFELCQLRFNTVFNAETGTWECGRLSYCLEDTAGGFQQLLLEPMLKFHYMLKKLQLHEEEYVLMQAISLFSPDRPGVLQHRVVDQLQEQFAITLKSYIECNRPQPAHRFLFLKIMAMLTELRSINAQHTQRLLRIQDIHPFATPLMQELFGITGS
human RAR-related Orphan Receptor beta (RORb), RORB (gene 6096), sequence (Q92753 whole entry, looked up, the tested form may be a part): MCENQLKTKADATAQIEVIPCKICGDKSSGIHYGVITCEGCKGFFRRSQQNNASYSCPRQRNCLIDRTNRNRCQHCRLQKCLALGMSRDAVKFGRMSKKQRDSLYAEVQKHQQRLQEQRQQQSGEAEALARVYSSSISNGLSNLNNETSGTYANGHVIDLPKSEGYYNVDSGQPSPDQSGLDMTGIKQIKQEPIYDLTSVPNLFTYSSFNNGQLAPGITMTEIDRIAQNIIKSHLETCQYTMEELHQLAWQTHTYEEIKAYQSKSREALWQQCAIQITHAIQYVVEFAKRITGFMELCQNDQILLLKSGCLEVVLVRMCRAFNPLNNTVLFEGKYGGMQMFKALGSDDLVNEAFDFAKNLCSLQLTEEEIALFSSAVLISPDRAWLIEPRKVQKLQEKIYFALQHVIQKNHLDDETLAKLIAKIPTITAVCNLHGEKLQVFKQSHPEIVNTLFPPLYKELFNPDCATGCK
E-selectin (Homo sapiens), sequence (P16581 whole entry, looked up): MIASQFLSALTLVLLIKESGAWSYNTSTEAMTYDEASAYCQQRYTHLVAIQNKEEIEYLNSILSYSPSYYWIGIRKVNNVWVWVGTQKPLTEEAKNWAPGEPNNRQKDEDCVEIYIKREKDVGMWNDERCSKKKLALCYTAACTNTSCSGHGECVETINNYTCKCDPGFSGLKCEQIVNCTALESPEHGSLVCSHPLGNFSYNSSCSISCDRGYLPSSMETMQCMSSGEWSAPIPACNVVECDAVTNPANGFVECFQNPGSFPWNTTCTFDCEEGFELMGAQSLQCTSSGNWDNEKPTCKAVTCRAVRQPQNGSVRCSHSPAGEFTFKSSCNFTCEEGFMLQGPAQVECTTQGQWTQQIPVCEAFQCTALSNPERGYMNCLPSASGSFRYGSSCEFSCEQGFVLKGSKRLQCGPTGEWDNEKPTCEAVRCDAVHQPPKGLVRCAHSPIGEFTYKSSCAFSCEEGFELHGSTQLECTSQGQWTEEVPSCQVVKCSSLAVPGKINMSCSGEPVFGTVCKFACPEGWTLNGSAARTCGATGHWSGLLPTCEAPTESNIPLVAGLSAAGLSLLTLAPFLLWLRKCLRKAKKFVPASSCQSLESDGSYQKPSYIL
human Retinoic Acid Receptor gamma (RARg), RARG (gene 5916), sequence (P13631 whole entry, looked up, the tested form may be a part): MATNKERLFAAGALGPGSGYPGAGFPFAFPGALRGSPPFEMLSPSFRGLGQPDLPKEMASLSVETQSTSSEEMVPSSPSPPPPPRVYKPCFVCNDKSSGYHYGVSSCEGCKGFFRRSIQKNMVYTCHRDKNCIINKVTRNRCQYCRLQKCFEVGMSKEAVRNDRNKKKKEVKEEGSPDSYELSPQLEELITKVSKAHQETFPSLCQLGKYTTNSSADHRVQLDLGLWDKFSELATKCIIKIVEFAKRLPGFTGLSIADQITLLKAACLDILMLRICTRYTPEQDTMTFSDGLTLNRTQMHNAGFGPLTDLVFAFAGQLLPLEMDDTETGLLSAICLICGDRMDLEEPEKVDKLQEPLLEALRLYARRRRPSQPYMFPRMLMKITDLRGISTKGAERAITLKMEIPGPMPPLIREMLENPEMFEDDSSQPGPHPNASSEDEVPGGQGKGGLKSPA
human Retinoic Acid Receptor beta (RARb), RARB (gene 5915), sequence (P10826 whole entry, looked up, the tested form may be a part): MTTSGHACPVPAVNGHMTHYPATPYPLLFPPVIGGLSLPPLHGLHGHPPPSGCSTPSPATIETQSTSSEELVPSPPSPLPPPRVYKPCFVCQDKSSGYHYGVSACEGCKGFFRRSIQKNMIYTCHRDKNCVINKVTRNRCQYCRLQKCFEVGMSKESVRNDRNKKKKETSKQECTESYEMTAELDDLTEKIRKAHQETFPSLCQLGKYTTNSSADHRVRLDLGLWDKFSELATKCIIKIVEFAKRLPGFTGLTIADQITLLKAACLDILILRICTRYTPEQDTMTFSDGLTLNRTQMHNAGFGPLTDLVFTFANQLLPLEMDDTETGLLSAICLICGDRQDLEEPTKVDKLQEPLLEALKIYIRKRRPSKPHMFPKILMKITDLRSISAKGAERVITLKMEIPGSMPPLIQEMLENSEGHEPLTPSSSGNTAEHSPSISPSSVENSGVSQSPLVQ

CCC[CH2][Sn]([Cl])([Cl])[Cl]
inactive: [1] | [2] | [3]

COc1cc2c(cc1OC)[C@@]13CCN4CC5=CCO[C@H]6CC(=O)N2[C@H]1[C@H]6[C@H]5C[C@H]43
inactive: [4] | [5] | [3]

O=C(OC1CCCCC1)c1ccccc1C(=O)OC1CCCCC1
inactive: [3]
active: [6] 14.6 µM | [7] 9.38 µM | [4] 8.15 µM | [8] 7.44 µM | [9] 11.3 µM | [10] 11.6 µM | [11] 11.7 µM | [12] 8.94 µM | [13] 8.46 µM

CC(C)(c1ccc(OCC2CO2)cc1)c1ccc(OCC2CO2)cc1 (stereo not given)
inactive: [4] | [1] | [5] | [14] | [8]

Cl/C=C/Cl
inactive: [2] | [8] | [3]

CCC1(c2ccc(N)cc2)CCC(=O)NC1=O (stereo not given)
inactive: [4] | [1] | [5] | [14] | [3]

NC(=O)O
not listed: [4] | [9] | [15] | [16] | [17] | [18]
inactive: all other assays above

C[C@]12CC[C@H](O)CC1=CC[C@@H]1[C@@H]2CC[C@]2(C)C(=O)CC[C@@H]12
active: [1] 27.5 µM
inactive: [15] | [16] | [4] | [17] | [14] | [8]

CC1(C)Cc2cccc(O)c2O1
not listed: [2] | [3] | [4] | [5] | [15] | [16]
inactive: all other assays above

Reference: PubChem BioAssay (EPA / NIEHS)
